# From the antibiotic and cytotoxicity screens of Wong et al. (2023)
# The campaign covered roughly 39,000 compounds. About 3,300 (8.5%) were called active. The sample as a whole holds a higher share of actives than the screen did.
# Tested on: HepG2
# Experiment: cytotoxicity call (relative viability < 0.9)
# Settings: 10 µM
row,Compound,cytotoxicity call
1,Cc1noc(C)c1S(=O)(=O)N(C)C[C@@H]1OCCCC[C@H](C)Oc2ccc(NS(=O)(=O)c3cn(C)cn3)cc2C(=O)N([C@H](C)CO)C[C@@H]1C,inactive
2,COc1cccc(C(=O)Nc2ccc3c(c2)C(=O)N(C)[C@@H]2CC[C@@H](CC(=O)NCC4CC4)O[C@@H]2CO3)c1,inactive
3,CC(=O)Oc1cccc(O)c1,inactive
4,C[C@@H]1CN([C@H](C)CO)C(=O)Cc2cc(N(C)C)ccc2O[C@@H]1CN(C)S(=O)(=O)c1ccc(Cl)cc1,inactive
5,Cc1ccc(S(=O)(=O)Nc2ccc3c(c2)CC(=O)N([C@H](C)CO)C[C@H](C)[C@H](CN(C)Cc2ccc(Cl)c(Cl)c2)O3)cc1,active
6,C[C@H](CO)N1C[C@H](C)[C@H](CN(C)C(=O)NC2CCCCC2)Oc2ccc(NC(=O)Nc3cccc4ccccc34)cc2CC1=O,inactive
7,O=C(C[C@@H]1C[C@@H]2c3cc(NC(=O)Nc4ccc(C(F)(F)F)cc4)ccc3O[C@@H]2[C@H](CO)O1)NCCc1ccccc1,inactive
8,C[C@H](CO)N1C[C@H](C)[C@@H](CN(C)Cc2ccc(-c3ccccc3)cc2)Oc2ccc(NC(=O)Nc3ccccc3)cc2CC1=O,active
9,C[C@@H]1CN([C@@H](C)CO)C(=O)c2cc(NS(=O)(=O)c3cccs3)ccc2O[C@@H]1CN(C)Cc1ccc(-c2ccccc2)cc1,inactive
10,O=C1CCc2cc(OCCCCc3nnnn3C3CCCCC3)ccc2N1,inactive
11,O=C(C[C@H]1C[C@H]2c3cc(NS(=O)(=O)c4ccc(F)cc4)ccc3O[C@H]2[C@@H](CO)O1)NCCc1ccccc1,inactive
12,Cc1ccc(S(=O)(=O)N(C)C[C@@H]2OCCCC[C@@H](C)Oc3ccc(NS(=O)(=O)c4ccc(Cl)cc4)cc3C(=O)N([C@@H](C)CO)C[C@@H]2C)cc1,inactive
13,C[C@@H]1CN([C@H](C)CO)C(=O)Cc2cc(NC(=O)C3CC3)ccc2O[C@@H]1CN(C)S(=O)(=O)c1cn(C)cn1,inactive
14,C[C@@H]1CN([C@@H](C)CO)C(=O)Cc2cc(NC(=O)CCCCCC(=O)Nc3ccccc3N)ccc2O[C@H]1CN(C)S(C)(=O)=O,inactive
15,C[C@H](CO)N1C[C@H](C)[C@H](CN(C)Cc2cccc(O)c2)OCc2ccccc2-c2c(n(C)c3ccccc23)C1=O,inactive
16,Cc1ccc(C(=O)Oc2ccc(/C=N/c3cccs3)cc2)cc1,active
17,C[C@H](CO)N1C[C@H](C)[C@H](CN(C)Cc2ccccc2)Oc2ccc(NC(=O)CCCCCC(=O)Nc3ccccc3N)cc2CC1=O,inactive
18,C[C@@H]1CN([C@H](C)CO)C(=O)c2cc(NS(=O)(=O)c3cccs3)ccc2O[C@@H]1CN(C)Cc1ccncc1,inactive
19,CNC(=O)[C@H]1Cc2ccccc2N1C(=O)COC,inactive

row,Compound,cytotoxicity call
1,COc1ccc2c3c([nH]c2c1)[C@@H](CO)N(C[C@]13CCN(CC1)C(=O)Nc1cccc(c1)F)C(=O)c1ccccc1,inactive
2,O=C1OC(CN2CCOCC2)CN1N=Cc1ccc([N+](=O)[O-])o1 (stereo not drawn),active
3,COCC(=O)N1CC(=O)N2[C@H](C1)[C@@H](c1ccc(C#Cc3cccnc3)cc1)[C@@H]2CO,inactive
4,C=CCC[C@@H](Cc1ccc(F)cc1)C(=O)OC[C@@H]1CCCN1C(=O)[C@H](CC=C)CC(=O)N(CCO)Cc1ccccc1,inactive
5,C[C@@H]1CN([C@H](C)CO)C(=O)c2cc(NS(=O)(=O)c3cccs3)ccc2O[C@@H](C)CCCCO[C@@H]1CN(C)S(=O)(=O)c1ccc(Cl)cc1,active
6,C[C@H]1CN([C@@H](C)CO)C(=O)c2cc(NC(=O)Cc3cn(C)c4ccccc34)ccc2O[C@@H]1CN(C)C(=O)Nc1cccc2ccccc12,inactive
7,Cc1noc(C)c1S(=O)(=O)Nc1cccc2c1O[C@@H](CN(C)Cc1ccncc1)[C@@H](C)CN([C@@H](C)CO)C2=O,inactive
8,C[C@H]1CCCCO[C@@H](CN(C)Cc2ccc(C(F)(F)F)cc2)[C@@H](C)CN([C@@H](C)CO)C(=O)c2cc(NC(=O)Nc3ccccc3)ccc2O1,active
9,CC(C)OC[C@H]1Cn2c(nc3c2c(=O)n(C)c(=O)n3C)O1,inactive
10,C[C@@H]1CN([C@H](C)CO)C(=O)c2cccc(NC(=O)Nc3ccccc3)c2O[C@@H]1CN(C)CC1CCCCC1,inactive
11,COc1ccc(CN(C)C[C@H]2OCCCC[C@H](C)Oc3ccc(NC(=O)Nc4ccc(OC)cc4)cc3C(=O)N([C@H](C)CO)C[C@H]2C)cc1,active
12,C[C@@H]1CCCCO[C@H](CN(C)Cc2ccc3c(c2)OCO3)[C@@H](C)CN([C@H](C)CO)C(=O)c2cc(NC(=O)Nc3ccc4c(c3)OCO4)ccc2O1,inactive
13,COc1ccccc1CNC(=O)C[C@@H]1CC[C@H]2[C@@H](COC[C@H](O)CN2C(=O)Nc2ccc(F)cc2)O1,inactive
14,C[C@@H]1CN([C@@H](C)CO)C(=O)Cc2cc(NC(=O)Cn3cnnn3)ccc2O[C@H]1CN(C)S(=O)(=O)c1ccccc1,inactive
15,Cc1noc(C)c1S(=O)(=O)N(C)C[C@H]1OCCCC[C@H](C)Oc2ccc(NC(=O)Nc3ccc(C(F)(F)F)cc3)cc2C(=O)N([C@@H](C)CO)C[C@@H]1C,active
16,C=CCC[C@@H](Cc1ccc(F)cc1)C(=O)O[C@@H](CNC(=O)[C@@H](CC=C)CC(=O)N[C@H](CO)Cc1ccccc1)c1ccccc1,active
17,COc1ccc(S(=O)(=O)N(C)C[C@H]2OCCCC[C@H](C)Oc3ccc(NC(=O)Nc4c(C)noc4C)cc3C(=O)N([C@@H](C)CO)C[C@@H]2C)cc1,active
18,C[C@H](CO)N1C[C@H](C)[C@H](CN(C)C(=O)c2ccncc2)OCCCC[C@H](C)Oc2ccc(NS(=O)(=O)c3ccc(Cl)cc3)cc2C1=O,inactive
19,O=C([O-])CCC(=O)OCC(NC(=O)C(Cl)Cl)C(O)c1ccc([N+](=O)[O-])cc1.[Na+] (stereo not drawn),active
